Screening results (PubChem BioAssay)
HT1080NT lethal: kills 2HG-producing HT-1080-NT fibrosarcoma cells; HT-1080-NT fibrosarcoma viability, CellTiter-Glo ATP luminescence, 48 h; Potency, µM (titrated, usually from 46.1 µM), hits mostly cytotoxic; 1.6% of 360,000 active;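 note: NT is the 2HG producing partner of a matched IDH1 knockdown line; nearly all actives have a fitted effect of over 55% in size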
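750 cells/well, RPMI + 5% FBS; 2 h settle, compound pin-transfer, 48 h at 37 degrees C. CellTiter-Glo 10 min RT, luminescence. Normalized to DMSO and media-only wells.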
DT40 TDP1 no CPT: qHTS for Inhibitors of human tyrosyl-DNA phosphodiesterase 1 (TDP1): qHTS in cells in absence of CPT | DT40 Tdp1-/- hTDP1 cells, no CPT, ATP luminescence, 48 h | Potency, µM (titrated, usually from 46.2 µM), hits mostly inhibitors | 15% of 420,000 active | AID 686978, 2013; note: nearly all actives have a fitted effect of over 55% in size
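Compound effects on proliferation are scored in DT40 Tdp1-/-;hTDP1 cells in the absence of CPT. ATP levels (CellTiter-Glo luminescence) are recorded after a ≥48 hr, 37 °C incubation.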
HT1080 IDH1KD tx: toxicity to HT-1080 IDH1 knockdown cells (counter line) | Potency, µM (series often up to 46.1 µM), most hits filed as cytotoxic | AID 686971 | 2% of 360,000 active | HT-1080 IDH1 knockdown viability, ATP luminescence, 48 h
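Cytotoxicity counter-line: IDH1KD HT-1080, 48 h, CellTiter-Glo. Curves classed by r2, magnitude and activity.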
TDP1 cell CPT: DT40-hTDP1 cell growth loss with CPT | chicken DT40 Tdp1-/-;hTDP1 cells + 20 nM CPT, ATP luminescence, 48 h | Potency, µM (highest dose often 46.2 µM), actives largely listed as inhibitors | 12% of 420,000 active; note: nearly all actives have a fitted effect of over 55% in size
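Cell growth measured by CellTiter-Glo luminescence after a minimum 48 h, 37 C compound exposure with 20 nM CPT in Tdp1-knockout DT40 cells stably expressing hTDP1, seeded 400/well; qHTS titration format.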
IL1B secr inh: inhibitors of inflammasome signaling (IL-1 beta secretion). THP-1 LPS/ATP IL-1B secretion, AlphaLISA, 16 h; hits give low values. activity change, % at 57.5 µM. 4.7% of 360,000 active; in the data active = activity change below about -50%; inconclusive = mostly about -30% to -49%
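Secreted IL-1B measured by AlphaLISA bead assay after 16 h compound exposure of THP-1 cells; compounds (final up to 57.5 uM) added 1 h before LPS (250 ng/mL) and ATP (1.25 mM) stimulation; lower signal means less secretion.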
Large screens that a line does not name were inactive. The list is not random: actives were taken first. Their share in the collection is about 19%. Unless noted, calls come from the whole dose curve; as a rule, active = well fitted curve in the direction sought with a large enough effect; inconclusive = small, poorly fitted or top-dose-only effect, or another doubt; inactive = no such curve, though single readings can be large; an effect the other way counts as inactive or inconclusive.

Cc1ncsc1C(=O)N1CCCC(C(=O)c2ccc3ccccc3c2)C1 (centres undefined)	DT40 TDP1 no CPT 20.6µM, TDP1 cell CPT 23.1µM
CCN1C(=O)[C@H]2[C@@H](c3ccc(-c4ccc(C(C)=O)cc4)cc3)N[C@@](Cc3ccccc3)(C(=O)OC)[C@H]2C1=O	DT40 TDP1 no CPT inconclusive, TDP1 cell CPT 13µM
CCOC(=O)c1c(C)[nH]c(C)c1C(=O)COC(=O)C1CCCN1S(=O)(=O)c1ccccc1F (centres undefined)	DT40 TDP1 no CPT 14.6µM, TDP1 cell CPT 11.6µM
CCc1ccc(NC2CC(=O)N(CCc3ccc(OC)c(OC)c3)C2=O)cc1 (centres undefined)	DT40 TDP1 no CPT 23µM, TDP1 cell CPT inconclusive
COc1ccc(N2C(=O)CC(Sc3nc4ccccc4s3)C2=O)cc1OC (centres undefined)	DT40 TDP1 no CPT 2.91µM, TDP1 cell CPT 4.61µM
S=C(Nc1ccc(Cl)cc1)NC1CCCCC1	DT40 TDP1 no CPT inconclusive, HT1080 IDH1KD tx inconclusive, TDP1 cell CPT inconclusive
CCCCn1c(CN2CCN(c3ccccc3)CC2)nc2c1c(=O)n(C)c(=O)n2C	DT40 TDP1 no CPT 2.3µM, TDP1 cell CPT 1.5µM
Cc1cccc(NC(=O)c2ccc3c(c2)C(=O)N(c2ccccc2C)C3=O)n1	none
Cn1c(NCCc2ccncc2)nc2cc(-c3ccccc3)sc2c1=O	DT40 TDP1 no CPT inconclusive, TDP1 cell CPT 26µM
O=C(CCN1C(=O)C2CC=CCC2C1=O)Nc1nccs1 (centres undefined)	none
Cc1c(C(=O)c2ccccc2)c2ccccn2c1CCc1ccccn1	TDP1 cell CPT inconclusive, IL1B secr inh -74.5
CNc1oc(Cc2ccccc2)nc1S(=O)(=O)c1ccccc1	DT40 TDP1 no CPT 6.5µM, HT1080 IDH1KD tx inconclusive, TDP1 cell CPT 15µM
O=C(Nc1ccc2c(c1)OCO2)c1ccc(NC2CC2)c([N+](=O)[O-])c1	HT1080NT lethal inconclusive, DT40 TDP1 no CPT 21µM, TDP1 cell CPT 21µM
CSc1ncccc1C(=O)OCC(=O)NC(C)C	none
Cc1c(C)n(C)c2ccc(C(=O)NCCCN3CCCCC3C)cc12 (centres undefined)	IL1B secr inh inconclusive
O=C(CN(C(=O)c1ccc(Cl)cc1)C1CCCCC1)Nc1ccc(Cl)c([N+](=O)[O-])c1	HT1080NT lethal inconclusive, DT40 TDP1 no CPT 15µM, HT1080 IDH1KD tx inconclusive, TDP1 cell CPT 16µM, IL1B secr inh inconclusive
COc1ccc(C2CC(c3ccccc3)=NN2S(=O)(=O)c2ccccc2)c(OC)c1 (centres undefined)	DT40 TDP1 no CPT 20.6µM, TDP1 cell CPT inconclusive
CC(C)C[C@H]1CNC(=S)N1CC1CCN(CCCCc2ccccc2)CC1	DT40 TDP1 no CPT inconclusive, TDP1 cell CPT inconclusive, IL1B secr inh inconclusive
Cn1cnc([N+](=O)[O-])c1Sc1ncn[nH]1	DT40 TDP1 no CPT 16.4µM, TDP1 cell CPT 18.4µM
Cc1ccc(S(=O)(=O)CC(=O)Nc2ccc3nc(C)sc3c2)cc1	none
CCOC(=O)c1c(NC(=O)CN2CCN(S(=O)(=O)c3cc(Cl)ccc3Cl)CC2)sc(C(=O)N(C)C)c1C	DT40 TDP1 no CPT inconclusive, HT1080 IDH1KD tx inconclusive, TDP1 cell CPT 16µM
CCOc1cc(C(=O)Nc2ccc3c(c2)OCO3)ccc1OC(F)F	DT40 TDP1 no CPT 11µM, TDP1 cell CPT 15µM, IL1B secr inh -65
O=C(CC[C@H]1O[C@@H](n2cnc3c(NC(=O)c4ccccc4)ncnc32)[C@H](O)[C@@H]1O)NCC1CCCCC1	none
CC(=O)c1ccc(S(=O)(=O)N2CCN(C(C)=O)CC2)cc1	none
S=c1[nH]nc(COc2ccc(Cl)cc2)n1Cc1ccco1	DT40 TDP1 no CPT 21µM
Cc1ccc(C)c2nc3sc(C(=O)N4CCOCC4)c(N)c3cc12	HT1080NT lethal 4.1µM, DT40 TDP1 no CPT inconclusive, HT1080 IDH1KD tx 3.3µM, TDP1 cell CPT inconclusive
O=C(c1cnn2c(C(F)(F)F)cc(-c3ccccc3)nc12)N1CCCc2ccccc21	TDP1 cell CPT inconclusive
N#Cc1ccc(C(S(=O)(=O)Cc2ccccc2)S(=O)(=O)Cc2ccccc2)cc1	DT40 TDP1 no CPT inconclusive, TDP1 cell CPT inconclusive, IL1B secr inh -58
COc1ccc(CC(N)c2csc(Nc3cc(NCCCO)ncn3)n2)cc1 (centres undefined)	DT40 TDP1 no CPT inconclusive, HT1080 IDH1KD tx inconclusive, TDP1 cell CPT inconclusive, IL1B secr inh -56.8
CCn1nc(C)cc1C(=O)N1CCCC(C(=O)c2ccc(OC)cc2C)C1 (centres undefined)	DT40 TDP1 no CPT 9.2µM, TDP1 cell CPT 23.1µM
CC(=O)Nc1ccc(S(=O)(=O)N2CCN(S(=O)(=O)c3ccc(NC(C)=O)cc3)CC2)cc1	none
COC(=O)[C@@]12CCCCN1[C@H](c1ccc(SC3CCCCC3)cc1)[C@@H]1C(=O)N(C)C(=O)[C@@H]12	DT40 TDP1 no CPT inconclusive, TDP1 cell CPT inconclusive
Cc1csc(Sc2ccc(S(=O)(=O)N3CCCC3)cn2)n1	none
COc1ccc(C2=NS(=O)(=O)N(C)C(C(=O)NCc3ccc(F)cc3)=C2)cc1OC	DT40 TDP1 no CPT inconclusive, TDP1 cell CPT inconclusive
O=C(CN1C(=O)S/C(=C\c2ccc(O)cc2)C1=O)c1ccccc1	HT1080NT lethal inconclusive, DT40 TDP1 no CPT inconclusive, HT1080 IDH1KD tx inconclusive, TDP1 cell CPT inconclusive, IL1B secr inh -77.0
CCCn1c(SCC(=O)Nc2c(C)cccc2CC)nnc1C(C)C	none
COc1ccccc1N1CCN(C(=O)c2oc3ccccc3c2C)CC1	DT40 TDP1 no CPT 21µM, TDP1 cell CPT 16µM
CN(C(=O)c1ccccc1C(=O)OCC(=O)NCc1cccs1)C1CCCCC1	none
CC1(C(=O)Nc2ccc3ccccc3c2)CCC(=O)N1C1CC1 (centres undefined)	none
CCc1ccccc1NC(=S)N1CCN(c2ccccn2)CC1	none
O=c1ccc(Oc2nc(N3CCCCC3)nc(N3CCCCC3)n2)n[nH]1	HT1080 IDH1KD tx inconclusive
COCCn1c(=NC(=O)c2nc3ccccc3s2)sc2cc(S(C)(=O)=O)ccc21	DT40 TDP1 no CPT inconclusive, TDP1 cell CPT inconclusive
